{"source": "PubChem BioAssay", "key": {"[1]": {"test": "cytotoxicity in PAX8-dependent RMG-1 cells, dose response, cell-based, cherry-pick (AID 687029;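 active = signal drop whose fitted half-maximal concentration is at most twice the top valid dose, in every test run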;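 note: cells exposed to compound for 96 hours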)"}, "[2]": {"test": "non-specific cell cytotoxicity, dose response, cytotoxicity control for PAX8 inhibitor project, plate reader, dry powder samples (AID 743021)"}, "[3]": {"test": "cytotoxicity in IOSE-T80 ovarian epithelial cells, dose response, selectivity assay for PAX8 inhibitor project, cell-based, cherry-pick (AID 687032;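 active = fitted half-maximal concentration for viability loss no higher than twice the top valid dose, in every repeat run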;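 note: cells exposed to compound for 96 h before reading; 0% = neutral control wells and -100% = 2 µM mitoxantrone kill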)"}, "[4]": {"test": "inhibitors of CMV-promoter luciferase reporter, dose response, counter-screen for Pax8 inhibitor project, cell-based, HEK293, luminescence, dry powder (AID 743020;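 active = signal-lowering compounds whose fitted half-maximal concentration is at or below twice the top tested dose in every run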;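 note: HEK293 cells stably expressing the CMV luciferase reporter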)"}, "[5]": {"test": "DNA binders by acridine orange displacement, dose response, counter-screen for EWS/Fli inhibitor project, biochemical, fluorescence polarization, cherry-pick (AID 720586;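 active = fitted curve reaches a 35% signal fall AC35 below twice the sample's top valid tested dose, actives reach about 48 µM in these data; inactive = the rest, including activity in the rising direction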;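 note: 0% = neutral control median and -100% = 10 µM mitoxantrone control median; lower polarization ratio signals compound binding to DNA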)"}, "[6]": {"test": "IGROV1 ovarian cancer cell cytotoxicity, dose response, PAX8 inhibitor project, plate reader, dry powder samples (AID 743043);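 note: more negative means fewer viable cells or more cytotoxicity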"}, "[7]": {"test": "NIH:OVCAR-3 ovarian cancer cell cytotoxicity, dose response, PAX8 inhibitor project, plate reader, dry powder samples (AID 743044)", "details": "NIH:OVCAR-3 ovarian cancer cell viability, hits give low values; at 4.2 µM unless noted"}, "[8]": {"test": "IOSE-T80 ovarian epithelial cell cytotoxicity, dose response, cytotoxicity control for PAX8 inhibitor project, plate reader, dry powder samples (AID 743045);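 note: 0% = neutral control median and -100% = positive control median; more negative values mean more cell killing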"}}, "note": "For part of these data: Results with a measured potency or affinity are listed apart. Inconclusive results are not listed. Values without a mark were called inactive. The list shows a part of the results. Active and inactive are the calls of the source. Unless noted, the rule behind the calls is not given here."}
{"smiles": "CC(=O)OC1CC(OC2C(O)CC(OC3C(O)CC(OC4CCC5(C)C(CCC6C5CCC5(C)C(C7=CC(=O)OC7)C(O)CC65O)C4)OC3C)OC2C)OC(C)C1OC1OC(CO)C(O)C(O)C1O", "note": "(stereo unspecified)", "values": [{"measurement": "outcome", "setting": "[1]", "result": "inactive"}, {"measurement": "outcome", "setting": "[2]", "result": "inactive"}]}
{"smiles": "CC(C)(O)/C=C/C(=O)C(C)(O)C1C(O)CC2(C)C3CC=C4C(C=C(O)C(=O)C4(C)C)C3(C)C(=O)CC12C", "note": "(stereo unspecified)", "values": [{"measurement": "outcome", "setting": "[3]", "result": "inactive"}, {"measurement": "outcome", "setting": "[2]", "result": "inactive"}]}
{"smiles": "CCCCCCCCCCCCn1ccc(=N)cc1", "values": [{"measurement": "outcome", "setting": "[1]", "result": "inactive"}, {"measurement": "outcome", "setting": "[2]", "result": "inactive"}]}
{"smiles": "CCC(c1nnnn1Cc1ccccc1)N1CCC(n2c(=O)[nH]c3ccccc32)CC1", "note": "(stereo unspecified)", "values": [{"measurement": "outcome", "setting": "[4]", "result": "inactive"}]}
{"smiles": "NC(=S)c1cn(C2OC(CO)C(O)C2O)c2ncnc(N)c12", "note": "(stereo unspecified)", "values": [{"measurement": "outcome", "setting": "[1]", "result": "inactive"}, {"measurement": "outcome", "setting": "[4]", "result": "inactive"}, {"measurement": "outcome", "setting": "[2]", "result": "inactive"}]}
{"smiles": "C[C@]12CC[C@H](O)C[C@H]1CC[C@@H]1C2CC[C@]2(C)[C@@H](C3=CC(=O)OC3)[C@@H](O)C[C@]12O", "note": "(stereo partly specified)", "values": [{"measurement": "outcome", "setting": "[5]", "result": "inactive"}]}
{"smiles": "COc1ccc(-c2ccc([C@@H]3[C@@H](CO)N4CCCCN(C(=O)Cc5ccccc5)C[C@H]34)cc2)cc1", "values": [{"measurement": "outcome", "setting": "[4]", "result": "inactive"}, {"measurement": "outcome", "setting": "[6]", "result": "inactive"}, {"measurement": "max activity", "setting": "[7]", "result": "-18.2% [at 35 µM]"}, {"measurement": "outcome", "setting": "[8]", "result": "inactive"}]}
{"smiles": "O=c1[nH]c2ccccc2n1C1CCN(C(c2cccs2)c2nnnn2-c2ccc3c(c2)OCCO3)CC1", "note": "(stereo unspecified)", "values": [{"measurement": "outcome", "setting": "[4]", "result": "inactive"}]}
{"smiles": "O=C(Cc1ccccn1)N1CCCCN2[C@@H](CO)[C@@H](c3ccc(-c4ccc(F)cc4)cc3)[C@@H]2C1", "values": [{"measurement": "outcome", "setting": "[3]", "result": "inactive"}, {"measurement": "outcome", "setting": "[4]", "result": "inactive"}, {"measurement": "outcome", "setting": "[2]", "result": "inactive"}, {"measurement": "outcome", "setting": "[6]", "result": "inactive"}, {"measurement": "max activity", "setting": "[7]", "result": 9.98, "unit": "%"}, {"measurement": "outcome", "setting": "[8]", "result": "inactive"}]}
{"smiles": "CC(N)C(=O)NC1C2C(=C(O)CC(O)C2O)C(=O)OC1(C)C(Cl)Cl", "note": "(stereo unspecified)", "values": [{"measurement": "outcome", "setting": "[1]", "result": "inactive"}, {"measurement": "outcome", "setting": "[2]", "result": "inactive"}]}
{"smiles": "COC(=O)C1=C(c2ccc(F)cc2OCc2ccccc2)C[C@@H]2CC[C@H]1N2C(=O)NCc1ccc(C)cc1", "values": [{"measurement": "outcome", "setting": "[1]", "result": "inactive"}, {"measurement": "outcome", "setting": "[4]", "result": "inactive"}, {"measurement": "outcome", "setting": "[2]", "result": "inactive"}]}
{"smiles": "N#Cc1ccc2nc(-c3ccc(CN4CCC(n5c(=O)[nH]c6ccccc65)CC4)cc3)c(-c3ccccc3)nc2c1", "values": [{"measurement": "outcome", "setting": "[1]", "result": "inactive"}, {"measurement": "outcome", "setting": "[2]", "result": "inactive"}]}
{"smiles": "COC1=C(C)C(=O)C2=C(C1=O)C(CO)N1C(C#N)C3CC4C(C1C2N1CCOC41)N3C", "note": "(stereo unspecified)", "values": [{"measurement": "outcome", "setting": "[1]", "result": "inactive"}, {"measurement": "outcome", "setting": "[2]", "result": "inactive"}]}
{"smiles": "C=Cc1cc(OC)c2c(c1)c(=O)oc1c2cc(OC)c2c(O)ccc(C3OC(C)C(O)C(C)(O)C3O)c21", "note": "(stereo unspecified)", "values": [{"measurement": "outcome", "setting": "[1]", "result": "inactive"}, {"measurement": "outcome", "setting": "[2]", "result": "inactive"}]}
{"smiles": "CSCCC(c1nnnn1Cc1ccccc1)N1CCC(n2c(=O)[nH]c3ccccc32)CC1", "note": "(stereo unspecified)", "values": [{"measurement": "outcome", "setting": "[1]", "result": "inactive"}, {"measurement": "outcome", "setting": "[4]", "result": "inactive"}, {"measurement": "outcome", "setting": "[2]", "result": "inactive"}]}
